Unmarked numbers belong to inactive results. No rule for the calls is given here.
Test system: Phorbol Ester
Assay: selectivity profile across receptors and CYP450s – biochemical, Ricerca HitProfilingScreen, CYP450, set 2, selectivity assay for S1P4 agonist project, profiling panel (AID 540332)
Conditions: at 30 µM; hits give high values

## COCCN=C1S/C(=C\c2cc(C)n(-c3ccc(F)cc3F)c2C)C(=O)N1C
  inhibition: 2%

— PubChem BioAssay AID540332 (The Scripps Research Institute Molecular Screening Center, 2011)
